Measured values reported in PubChem BioAssay (NCATS).
Results filed as inconclusive are left out. A call without a number means that no potency is given here. Calls of active or inactive are those of the source. Calls come from the whole dose curve; as a rule, active = well fitted cell-killing curve with a large enough effect; inconclusive = small, poorly fitted or top-dose-only effect; inactive = flat fitted curve, though single readings scatter.

Assay: Cell Viability - LYMP2-011 (AID 969); note: nearly all actives have a fitted effect of over 60% in size
Conditions: LYMP2-011 lymphoblastoid cells viability; series mostly up to 92.2 µM
Description: NIH Chemical Genomics Center [NCGC]
NIH Molecular Libraries Screening Centers Network [MLSCN]
National Institutes of Environmental Health Sciences [NIEHS]
National Toxicology Program [NTP]
We have developed a 1536-well cell-based assay for quantitative high throughput screening (qHTS) against a number of cell lines to determine in vitro cytotoxicity of small molecules. This particular assay uses a human lymphoblastoid cell line (LYMP2-011) purchased from Coriell Institute for Medical Research.
NCGC Assay Protocol Summary:
The CellTiter-Glo luminescent cell viability assay (Promega) is a homogeneous method to measure the number of viable cells in culture. The end point readout of this assay is based on quantitation of intracellular ATP, an indicator of metabolic activity, using the luciferase reaction. Luciferase catalyzes the oxidation of beetle Luciferin to oxyluciferin and light in the presence of ATP. The luminescent signal is proportional to amount of ATP present.
Using the CellTiter-Glo luminescent cell viability assay, the amount of cellular ATP was measured in the lymphoblastoid cell line with complete culture medium following compound treatment for 24 hours. The assay was performed in opaque white Kalypsys 1536-well plates. In the screen, tetraoctylammonium bromide was used as positive control. Library compounds were measured for their ability to cause acute toxicity in the cell line, as reflected by a decrease in intracellular ATP levels, in a concentration-dependent manner. […] AC50 values were determined from concentration-response data modeled with the standard Hill equation.
qHTS protocol for CellTiter Glo lymphoblastoid cellular assay
[Step] [Parameter] [Value] [Description]
1. Reagent; 5 uL; 2500 lymphoblastoid cells/well
2. Time; 5 hr; 37 C incubation
4. Controls; 23 nL; Tetraoctylammonium bromide 6.4pM to 92 uM
5. Time; 24 hr; 37 C incubation
6. Reagent; 5 uL; CellTiter Glo reagent
7. Time; 30 min; Room Temperature
8. Detection; Luminescence; Viewlux plate reader
Keywords: cell viability, cytotoxicity, lymphoblastoid cell line, luminescence, NTPHTS, NTPHTS_NCGC, NIEHS, DSSTox, MLSMR, MLSCN, NIH Roadmap, qHTS, NCGC
Potency is the fitted concentration of half-maximal effect.

SMILES | Potency
CCCCCCCC/C=C\CCCCCCCC(=O)N(CCO)CCO | inactive
c1ccc(Nc2cccc3ccccc23)cc1 | inactive
c1ccc(SCCSc2ccccc2)cc1 | inactive
COc1ccc(C)cc1N | inactive
CC(CCC(=O)O)(c1ccc(O)cc1)c1ccc(O)cc1 | inactive
Clc1nc2ccccc2nc1Cl | inactive
COc1ccc([N+](=O)[O-])cc1N | inactive
O=C(O)/C=C/c1ccc(/C=C/C(=O)O)cc1 | inactive
OCC(CO)(CBr)CBr | inactive
CC(=O)OCc1ccc2c(c1)OCO2 | inactive
CC(C)S | inactive
N=C1C=CC(=C(c2ccc(N)cc2)c2ccc(N)cc2)C=C1 | 7.94 µM (active)
Oc1cc2c(cc1O)[C@H]1c3ccc(O)c(O)c3OC[C@@]1(O)C2 | 39.8 µM (active)
Nc1cc(C(=O)O)c(O)c(S(=O)(=O)O)c1 | inactive
Brc1ccc(-c2ccccc2)cc1 | inactive
C/C=C/C=C/C=O | 50.1 µM (active)
Cc1ccc(N)cc1[N+](=O)[O-] | inactive
CCCCC(CC)COP(=O)(OCC(CC)CCCC)OCC(CC)CCCC (stereo not given) | inactive
Nc1ccc(N)c(Cl)c1 | inactive
c1c[nH]cn1 | inactive

SMILES | Potency
Nc1cnn([C@@H]2O[C@H](CO)[C@@H](O)[C@H]2O)c(=O)n1 | inactive
CCc1ccc(C(c2ccc(CC)cc2)C(Cl)Cl)cc1 | inactive
COc1ccc(C(=O)Nc2ccccc2)cc1[N+](=O)[O-] | inactive
CCC(Cl)CC(Cl)C(Cl)C(Cl)C(Cl)C(C)Cl (stereo not given) | inactive
Cc1ccc2ccc3cccc4ccc1c2c34 | inactive
Nc1cc([N+](=O)[O-])ccc1O | inactive
NC(=O)Nc1nc2ccccc2[nH]1 | inactive
Cc1cc(=O)oc2cc(O)cc(O)c12 | inactive
C=CC(C)(O)CCCC(C)CCCC(C)CCCC(C)C (stereo not given) | inactive
O=C(O)c1ccc([N+](=O)[O-])cc1 | inactive
COc1cc(-c2ccc(N=C=O)c(OC)c2)ccc1N=C=O | inactive
c1ccc(CSCc2ccccc2)cc1 | inactive
Cc1ccc(C(=O)O)cc1[N+](=O)[O-] | inactive
CN(C)c1ccc(Cc2ccc(N(C)C)cc2)cc1 | inactive
NC(=O)c1ccc([N+](=O)[O-])cc1 | inactive
C=CC(=O)OCCCCCCOC(=O)C=C | 39.8 µM (active)
CCN(CC)c1ccc2c(C)cc(=O)oc2c1 | inactive
O=c1[nH]ncc2ccccc12 | inactive
O=[N+]([O-])c1cc(N(CCO)CCO)ccc1NCCO | inactive
Cc1c2ccccc2c(C)c2c1ccc1ccccc12 | inactive
